In PubChem BioAssay AID489008 (National Center for Advancing Translational Sciences (NCATS), 2010):
Records with an inconclusive call do not appear. Activity calls are given as the source filed them. The call rests on the fitted dose curve; in most records, active means well fitted inhibition curve with a large enough effect; inconclusive means small, poorly fitted or top-dose-only effect; inactive means flat fitted curve, though single readings scatter.

Biological target: Ferritin light chain (Equus caballus) (UniProt P02791)
Sequence (P02791 2-175 limits assumed): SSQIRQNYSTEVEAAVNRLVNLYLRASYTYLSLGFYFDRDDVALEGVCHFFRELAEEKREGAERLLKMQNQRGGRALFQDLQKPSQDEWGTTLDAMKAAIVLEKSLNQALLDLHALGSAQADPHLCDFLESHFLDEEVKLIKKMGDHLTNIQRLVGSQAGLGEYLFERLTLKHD
Test: Confirmation Assay for Identification of Novel General Anesthetics; further: nearly all actives have a fitted effect of over 40% in size
Settings: apoferritin 1-aminoanthracene fluorescence displacement
Procedure, shortened: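 Horse apoferritin (10 uM) pre-loaded with 1-AMA (50% saturated, PBS) exposed to compounds 10 min at room temperature; loss of 1-AMA fluorescence (380/535 nm) scaled between free and bound ligand, curves fitted with Hill equation.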
Potency means the concentration at half of the fitted maximal effect.

Potency, active:
Nc1ccc(C23CC4CC(CC(C4)C2)C3)cc1 7.08 µM
CN(C)CC(=O)Nc1ccc(Oc2ccc(Cl)cc2)cc1 28.2 µM
Cc1cc(C)n(-c2ccc(C(=O)NCc3ccc4c(c3)OCO4)cc2)n1 15.8 µM
Cc1ccc(CCC(=O)Nc2cc(Cl)ccc2Cl)o1 7.94 µM
O=C(CCSc1ccccc1)NC(=O)COC(=O)C1CCCCC1 35.5 µM
CCN(CC)C(=S)SCC(=O)c1ccc(F)cc1 15.8 µM
Cc1cc(C(F)(F)F)n(-c2ccc(N)cc2)n1 17.8 µM
c1cnc(NC2C3CC4CC(C3)CC2C4)nc1 (centres undefined) 6.31 µM
O=C(Nc1cccc(Cl)c1)N1CCc2ccccc2C1 11.2 µM
O=C(COC(=O)C1=COCCO1)NC1CCCCCCC1 12.6 µM
CCN1C(=O)N(c2cccc3ccccc23)C(C)=CC1(C)C 14.1 µM
Cc1ccc(C2=NN(CC(=O)NCCc3ccccc3)C(=O)CC2)cc1 5.19 µM
COC(=O)c1ccc(/C=N/OCC(=O)NC2CCCCCCC2)cc1 7.94 µM
COc1cccc(CNc2ccc(F)c(Cl)c2)c1 7.94 µM
O=C(CSc1ccccn1)N1CCc2ccccc21 8.91 µM
Cc1ccccc1Oc1ccccc1N 15.8 µM
O=S(=O)(Nc1cnc2ccccc2c1)N1CCCCCC1 28.2 µM
COc1ccccc1C1SCCN1S(C)(=O)=O (centres undefined) 20 µM
Cc1ccc(O)c(N=Nc2ccccc2)n1 22.4 µM
Cc1sc2ncn(CC(=O)NCc3ccco3)c(=O)c2c1-c1ccccc1 28.2 µM
CC(C)(C)CC(=O)Nc1ccc(Nc2ccccc2)cc1 17.8 µM
Cc1ccc(C(=O)COC(=O)c2ccc(Br)o2)cc1C 15.8 µM
COc1ccccc1CC(=O)Nc1cc(Cl)ccc1O 17.8 µM
Cc1ccc(C2=NN(CC(=O)NC(C)c3ccccc3)C(=O)CC2)cc1 (centres undefined) 31.6 µM
O=C(Nc1nccs1)c1csc2c1CCCC2 8.91 µM
O=C(NC1=NCCS1)C12CC3CC(CC(C3)C1)C2 15.8 µM
Fc1ccccc1CNc1cc(Cl)cc(Cl)c1 14.1 µM
Oc1ccc(NCc2cccc(OCc3ccccc3)c2)cc1 15.8 µM
O=C1c2ccsc2SCCN1Cc1cccc(Cl)c1 15.8 µM
O=c1[nH]c(SCC2CCCCO2)nc2ccccc12 (centres undefined) 14.1 µM
Cc1ccc(S(=O)(=O)NCCC2=CCCCC2)cc1C(N)=O 7.08 µM
Cc1cc(C)n2nc(CC(=O)NC3CCCCCC3)nc2n1 8.91 µM
O=C(CCN1CCN(CCO)CC1)Nc1ccc(C2CCCC2)cc1 31.6 µM
O=C(Nc1cccc(F)c1)N1CCCCCC1 12.6 µM
O=C(OCC(=O)C12CC3CC(CC(C3)C1)C2)c1cccnc1 22.4 µM
CCN(CC)S(=O)(=O)c1ccc(C)c(C)c1 22.4 µM
CC1Cc2ccccc2N1C(=O)CSC1=NCCS1 (centres undefined) 10 µM
O=C(CSC(=S)N1CCCCC1)c1ccccc1 15.8 µM
Oc1ccc(C2C[C@H]3CC[C@@H]2C3)cc1O (some centres undefined) 7.08 µM
